High-throughput results: PubChem, Sanford-Burnham Center for Chemical Genomics
CRFBP-R2 agonist = CRF-BP/CRF-R2 complex agonism; HEK293 CRF-R2/CRF-BP, calcium dye fluorescence (FLIPR); percent of saturating CRF peptide response; activation, % at 13.2 µM; hit rate 0.46% among 350,000; AID 588473;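 active means activation of at least 50%, plus an integration ratio under a set limit after plate pattern correction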
SKN-1 block = inhibitors of C. elegans SKN-1 | C. elegans VP596 Pgst-4::GFP/RFP ratio, acrylamide-induced, 24 h | inhibition, % at 21.8 µM | hit rate 0.49% among 360,000;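 active means interference check ratio from 0.5 to 1.5 plus GFP to RFP signal ratio inhibition reaching or exceeding a fixed threshold, cut at about 30% in these data, passing the limit was not always enough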
CRFR2-BP antag = CRF-BP/CRF-R2 complex antagonism | HEK293 CRF-R2/CRF-BP, CRF-induced calcium fluorescence | inhibition, % at 11.8 µM | hit rate 0.59% among 350,000 | AID 588475;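 active means inhibition of the ligand-induced calcium signal above about 50% at the single tested concentration, limit read from the data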
hiPSC survival = hiPSC single-cell survival enhancement; survival enhancement, % at 20 µM; ATPlite luminescence; 100% = ROCK inhibitor wells, 0% = DMSO; hit rate 0.044% among 360,000; in the data active means survival enhancement above about 18%;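 further: cells exposed to compounds for 16 hours before the ATP read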
TAG inh = reduces triacylglycerol accumulation in H9c2 cells. hit rate 0.66% among 230,000. inhibition, % at 12.5 µM. Nile Red lipid (TAG) fluorescence; cells loaded with 200 µM oleic acid;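 active means pattern-corrected inhibition of lipid staining of at least 50% with the nuclear-stain viability signal not falling by more than 50%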
H9c2 protect = myocardial damage modulation in H9c2 cells; H9c2 cardiomyocytes, H2O2 injury protection, ATPLite, 2 h; protection from H2O2 cell death, % at 20 µM; hit rate 0.63% among 360,000;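 active means compounds giving at least 50% protection of heart cells from peroxide-induced death in the single-dose screen, raw or plate-pattern-corrected value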
Numbers stand for hits; . = inactive; / = not tested or not shown. Only some compounds are listed: those with a hit (about 2.5% of all), similar ones and a draw of the others.

SMILES | CRFBP-R2 agonist | SKN-1 block | CRFR2-BP antag | hiPSC survival | TAG inh | H9c2 protect
O=C1c2ccccc2NC(c2ccc(-c3ccc(Br)cc3)o2)N1O (stereo unspecified) | . | . | . | . | / | 65
CC(C)(C)NC(=O)NC(=O)COC(=O)CNS(=O)(=O)/C=C/c1ccccc1 | . | . | . | . | . | .
O=C(NCCc1ccc(Cl)cc1)c1cc(-c2ccccn2)nc2ccccc12 | . | . | . | . | / | .
CCNC(=S)Nc1ccc2c(c1)c(=O)n(C)n2-c1ccc(C(C)(C)C)cc1 | / | . | / | . | . | .
C[C@@H]1CN([C@@H](C)CO)C(=O)c2cc(Br)cnc2O[C@H]1CN(C)C(=O)NC1CCCC1 | . | . | . | . | . | .
O=C(CN(C(=O)Cn1nnc(-c2cccs2)n1)c1cnc2ccccc2c1)NCC1CCCO1 (stereo unspecified) | . | . | . | . | / | 83
COc1ccccc1CNC(=O)c1cccc(S(=O)(=O)N2CCN(c3ccc(F)cc3)CC2)c1 | . | . | . | . | . | .
Cc1ccc(NC(=O)CSCC(=O)Nc2cc(Cl)ccc2N2CCOCC2)cc1 | . | . | . | . | . | .
Cc1ccc([C@@H]2C[C@H]3[C@@H](CN2S(=O)(=O)c2ccc(Cl)cc2)C(=O)C[C@@H](c2ccc(C)cc2)N3S(=O)(=O)c2ccc(Cl)cc2)cc1 | . | . | . | 28 | . | .
Cc1cc(S(=O)(=O)Nc2ccc(C(=O)NCCN3CCOCC3)cc2)ccc1F | . | . | . | . | . | .
CCN(CC)C(=O)c1c(C)nc2ccccn12 | . | . | 85 | . | . | .
COc1cc(CCNc2ccc3nnc(-c4ccccc4)n3n2)cc(OC)c1OC | . | . | . | . | . | 56
COc1cc(/C=N/NC(=O)NC23CC4CC(CC(C4)C2)C3)ccc1OCC(N)=O | . | . | . | . | / | 62.4
CC(C)Oc1ccc(F)cc1-c1cc(C(=O)N2CCc3ccccc3C2)[nH]n1 | / | . | / | . | . | .
COc1ccc(-c2cnc3c(NC(C)=O)cc(-c4ccc(C(=O)NC5CC5)cc4)cn23)cc1OC | / | . | / | . | . | .
O=C1C(F)=CC(COC(c2ccccc2)(c2ccccc2)c2ccccc2)OC1n1cc(F)c(=O)[nH]c1=O (stereo unspecified) | 55 | . | . | . | . | .
Cc1nc2ccccc2c(=O)[nH]1 | . | . | . | . | . | 69
Cc1cc([N+](=O)[O-])ccc1NCc1ccco1 | . | . | 59 | . | . | .
Cc1cc(C)c2sc(N(CCCN(C)C)C(=O)c3ccc(S(=O)(=O)N4CCCc5ccccc54)cc3)nc2c1 | . | . | . | . | 56.4 | .
CCCn1c(=O)c2[nH]c(-c3ccc(OCC(=O)Nc4ccc(C#N)cc4)cc3)nc2n(CCC)c1=O | . | . | . | . | . | 94
CCc1ccc(/C([O-])=C(/C(=S)NCCN2CCOCC2)[n+]2ccccc2)cc1 | . | . | . | . | . | .
O=C(COc1ccccc1Cl)Nc1nc(-c2ccncc2)cs1 | . | . | . | . | . | .
CN1[C@@H](Cc2ccccc2)COc2cc(N3CCSCC3)ccc2S1(=O)=O | / | . | / | . | / | /
CCN(C[C@H]1N[C@@](Cc2ccccc2)(C(=O)OC)[C@H]2C(=O)N(C)C(=O)[C@@H]12)S(=O)(=O)c1ccc(OC)cc1 | . | . | . | . | . | 60
O=C1c2ccccc2C(=O)c2c(NCCCN(CCO)CCO)cccc21 | . | 41 | . | . | / | .
SMILES | CRFBP-R2 agonist | SKN-1 block | CRFR2-BP antag | hiPSC survival | TAG inh | H9c2 protect
Cc1ccc(C(=O)NC(=S)NNC(=O)COc2ccccc2C)cc1 | 114 | . | . | . | . | .
Cc1ccc(S(=O)(=O)NC(=O)Nc2cc(C)no2)cc1 | . | . | . | . | / | .
Cc1ccccc1-c1nnc(-c2cccc3ccccc23)o1 | . | . | . | . | . | .
Cc1cc(C)c2c(=O)n3c(nc2c1)C(C)NC(=O)c1cccnc1-3 (stereo unspecified) | . | . | . | . | . | .
O=C1/C(=N\S(=O)(=O)c2cccs2)C([n+]2cccc(Cc3ccccc3)c2)=C([O-])c2ccccc21 | 62.3 | . | . | . | 73.4 | .
Cc1[nH]c2ccccc2c1SCCNC(=O)c1ccc(S(=O)(=O)N2CCCC2)cc1 | . | . | 114 | . | . | .
O=C(CCc1ccccc1)NCC(=O)N/N=C/c1ccc(O)cc1O | . | . | . | . | . | 53.1
COc1cc(/C=C2\SC(=S)N(CCC(=O)Nc3cccc(O)c3)C2=O)cc(OC)c1OC | . | . | . | . | . | 67.1
Cc1ccc(-c2[nH]c3cc(C(=O)NCCCn4ccnc4)ccc3c(=O)c2O)cc1 | . | . | . | . | . | .
O=C(Nc1cc(Cl)cc(Cl)c1)c1coc(=O)c(Br)c1 | . | . | 71 | . | . | .
Cc1cc(C)c(NC(=O)COC(=O)c2cccc3c2C(=O)c2ccccc2C3=O)c(C)c1 | . | . | . | . | . | .
O=CNc1cc(-c2ccc(C(=O)NC3CC3)cc2)cn2c(-c3ccc(F)c(Cl)c3)cnc12 | / | . | / | . | . | 60
Cc1cc(C(=O)CCl)c(C)n1CCc1ccc(Cl)cc1 | . | . | . | . | 59 | .
O=c1[nH]c(NCc2ccccc2)nc2c1CCCC2 | . | . | . | . | . | 53
COC(C(=O)N1CCC(CCC(=O)Nc2ccccc2)CC1)c1ccccc1 (stereo unspecified) | . | . | . | . | . | .
c1ccc(-c2noc(-c3cccnc3)n2)cc1 | . | . | . | . | / | .
COc1ccc(S(=O)(=O)N2CCCCCC2)cc1C(=O)OCC(=O)NC(N)=O | . | . | . | . | . | .
CCOC(=O)c1cn(CC)c2cc(N3CCCCC3)c(F)cc2c1=O | . | . | . | . | . | .
CCSc1nsc(NC(=O)Nc2cccc(F)c2)n1 | 52 | . | . | . | . | .
CCCS(=O)(=O)c1c(S(=O)(=O)CCC)c2c(C)cccn2c1C(=O)N/N=C/c1cc(O)cc(O)c1 | . | . | . | . | / | 53
Cc1ccc(Cl)cc1-c1cc(C(=O)NCc2cc(C(F)(F)F)cc(C(F)(F)F)c2)[nH]n1 | / | . | / | . | . | .
OC(CNC1CCCC1)COc1ccc(-c2ccccc2)cc1 (stereo unspecified) | . | 43 | . | . | . | .
NC(=O)c1nsc(C(=O)N(c2ccccc2F)C(C(=O)NCc2ccc(F)cc2)c2ccc(O)cc2)c1N (stereo unspecified) | . | . | . | . | / | 52
Nc1ccc(N2CCN(C(=O)c3cccs3)CC2)cc1 | . | 48 | . | . | . | .
